# Results published in PubChem BioAssay.
# Test: small molecules captured by biotinylated probe aFSTL3 – biochemical, small-molecule microarray, fluorescence 635/667, stem cell growth factor project, primary screen (AID 1064);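 note: measures binding of the biotinylated anti-FSTL3 antibody to printed compounds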
# Conditions: higher = more signal
row,SMILES,composite z-score
1,CCOC(=O)CCN1C(=O)[C@H]2[C@H]3[C@H](O)C=CC(=O)[C@@H]3CC[C@H]2C1=O,-0.619
2,CCN1C(=O)[C@H]2[C@H]3[C@H](O)[C@H](O)CC(=NOC[C@@H](C)[C@H](OCc4ccccc4)C(C)C)[C@@H]3CC[C@H]2C1=O,-0.468
3,CO[C@H]1COC(=O)[C@H](C)COC(=O)CC=C[C@@H](C)[C@H](OC)COC(=O)CC=C[C@@H]1C,-0.654
4,C=C(CCCC)C(=O)CC[C@@H](OC(C)=O)c1cccc(OCCO)c1,-0.168
5,C[C@H](c1ccccc1)N1C(=O)[C@H]2[C@@H]3C(=CC[C@H]2C1=O)C(=O)[C@H]1O[C@H]1[C@H]3O,-0.518
6,CC(C)CON=C1C[C@@H](O)[C@@H](O)[C@@H]2[C@@H]3C(=O)N(C[C@@H]4CCCO4)C(=O)[C@@H]3CC[C@H]12,-0.549
7,CCOC(=O)C1=CC[C@H]2C(=O)N(CC)C(=O)[C@@H]12,-0.537
8,C#CCCCON=C1C[C@@H](O)[C@@H](O)[C@@H]2[C@@H]3C(=O)N(c4cccc(Oc5ccccc5)c4)C(=O)[C@@H]3CC[C@@H]12,-0.456
9,CC(CCN1CCc2nc(-c3ccccc3)c(-c3ccccc3)cc2C1)=NOC(C)CN1CCCCc2nc(C)c(C)cc21 (stereo not drawn),-0.16
10,CCOC(=O)[C@H](CC(C)C)NC(=O)CCC1CC(OC(=O)NCc2cccc3ccccc23)CC2(CCCC(COC(=O)NCCc3ccccc3OC)O2)O1 (stereo partly drawn),-0.414
11,COc1cccc([C@@H]2Oc3ccc(Br)cc3C(=O)[C@H]2O)c1,-0.614
12,CS(=O)(=O)CCOC(=O)C1=CC(CCCO)=CC(c2cccs2)N(Cc2cccc(OC(F)(F)F)c2)C=C1C(=O)OCCS(C)(=O)=O (stereo not drawn),-0.215
13,NC(=O)NCC#Cc1ccc2c(c1)[C@]1(C(=O)N2)[C@H](c2ccc(O)cc2)N2[C@H](c3ccccc3)[C@H](c3ccccc3)OC(=O)[C@H]2[C@@H]1C(=O)N1CCCCCCC1,2.38
14,O=C(CS)NCCCCCNC(=O)[C@H]1C[C@H]2C(=O)N3CCC[C@H]3C(=O)N2[C@H]1c1cccc(OCCO)c1,0.32
15,CO[C@H]1COC(=O)[C@H](C)NC(=O)[C@@H](C)COC(=O)CC=C[C@@H]1C,-0.618
16,C=CCOC(=O)[C@H]1[C@@H]2C(=O)O[C@@H](c3ccccc3)[C@@H](c3ccccc3)N2[C@@H](c2ccc(OCCOC(=O)[C@H]3C[C@H]4C(=O)N5CCC[C@H]5C(=O)N4[C@H]3c3cccc(OCCO)c3)cc2)[C@]12C(=O)Nc1ccc(I)cc12,1.82
17,CCN1C(=O)[C@H]2[C@H]3[C@H](O)[C@H](O)CC(=NOCC=C(C)CCC=C(C)C)[C@H]3CC[C@H]2C1=O,-0.968
18,CC(C)[C@@H](OCc1ccccc1)[C@H](C)C=NOC[C@@H](C)[C@H](OCc1ccccc1)C(C)C,-0.539
19,CC=CC1=C(CO)[C@H](O)[C@H]2O[C@H]2[C@H]1O,-0.659
20,COc1ccc(COC(=O)NN=C2C[C@@H](O)[C@@H](O)[C@@H]3[C@@H]4C(=O)N(Cc5ccc6c(c5)OCO6)C(=O)[C@@H]4CC[C@@H]23)cc1,1.58
21,CN1C(=O)C2C=CC(C(O)c3ccc(I)cc3)N(NC(=O)OC(C)(C)C)C2C1=O (stereo not drawn),0.108
22,COc1ccc(COC(=O)NN=C2C[C@@H](O)[C@@H](O)[C@@H]3[C@@H]4C(=O)N(c5ccc(F)cc5F)C(=O)[C@@H]4CC[C@@H]23)cc1,0.827
23,CCOC(=O)[C@H](CC(C)C)NC(=O)CCC1CC(OC(=O)NCCc2ccc(F)cc2)CC2(CCCC(COC(=O)NCc3ccccc3)O2)O1 (stereo partly drawn),-0.969

# Test: binders from COS7 lysate, DM2A8 probe, primary screen, torsin A project, cell lysate, small-molecule microarray, fluorescence 635/667 (AID 1065)
# Conditions: higher = more signal, COS7 lysate expressing mutant human TOR1A
row,SMILES,composite z-score
1,C[C@@H]1CCC2C(=O)N(Cc3ccccc3)C[C@@H](O)CN2[C@H]1c1ccc(Br)cc1 (stereo partly drawn),0.381
2,CCOC(=O)CCN1C(=O)[C@H]2[C@H]3[C@H](O)[C@H](O)CC(=O)[C@H]3CC[C@H]2C1=O,0.418
3,C#CCCCON=C1C[C@@H](O)[C@@H](O)[C@@H]2[C@@H]3C(=O)N(CCC(=O)OCC)C(=O)[C@@H]3CC[C@@H]12,0.597
4,O=C1[C@H]2[C@H]3[C@H](O)[C@H](O)CC(=NOCc4ccccc4)[C@H]3CC[C@H]2C(=O)N1C[C@@H]1CCCO1,-0.259
5,C#CCCCON=C1C[C@@H](O)[C@@H](O)[C@@H]2[C@@H]3C(=O)N([C@@H](C)c4ccccc4)C(=O)[C@@H]3CC[C@H]12,-0.0639
6,CCOC(=O)[C@H](Cc1ccccc1)NC(=O)CCC1CC(OC(=O)NCc2ccc3c(c2)OCO3)CC2(CCCC(COC(=O)NCc3cccc(C(F)(F)F)c3)O2)O1 (stereo partly drawn),0.226
7,C=CC[C@@H]1C=C[C@H](ON=C(C)CCN2CCc3nc(CC)c(CC)cc3C2)[C@@H](CO)O1,1.43
8,O=C1C2C=CC(C(O)c3ccc([N+](=O)[O-])cc3)N(Nc3ccc([N+](=O)[O-])cc3)C2C(=O)N1c1ccccc1 (stereo not drawn),-0.0145
9,CC(C)[C@H](NC(=O)OC(C)(C)C)[C@@H](O)CC(=O)OC(C)(C)C,-0.584
10,NCCCCCNC(=O)[C@@H]1C[C@@H]2C(=O)N3CCC[C@H]3C(=O)N2[C@@H]1c1cccc(OCCO)c1,2.1
11,COC(=O)CC=C[C@H](C)[C@@H](OCc1ccccc1Br)C(C)C,0.398
12,COc1ccc([Si](C)(C)[C@H]2[C@H](CCO)O[C@@]3(C(=O)N(Cc4cccc(NC(=O)[C@H](C)O)c4)c4ccccc43)[C@@H]2C)cc1,0.634
13,CCOC(=O)CCN1C(=O)[C@H]2[C@H]3[C@H](O)C=CC(=O)[C@@H]3CC[C@H]2C1=O,0.153
14,CCN1C(=O)[C@H]2[C@H]3[C@H](O)[C@H](O)CC(=NOC[C@@H](C)[C@H](OCc4ccccc4)C(C)C)[C@@H]3CC[C@H]2C1=O,1.28
15,CO[C@H]1COC(=O)[C@H](C)COC(=O)CC=C[C@@H](C)[C@H](OC)COC(=O)CC=C[C@@H]1C,0.682
16,C=C(CCCC)C(=O)CC[C@@H](OC(C)=O)c1cccc(OCCO)c1,-0.371
17,C[C@H](c1ccccc1)N1C(=O)[C@H]2[C@@H]3C(=CC[C@H]2C1=O)C(=O)[C@H]1O[C@H]1[C@H]3O,0.34
18,CC(C)CON=C1C[C@@H](O)[C@@H](O)[C@@H]2[C@@H]3C(=O)N(C[C@@H]4CCCO4)C(=O)[C@@H]3CC[C@H]12,0.254

row,SMILES,composite z-score
1,CCOC(=O)C1=CC[C@H]2C(=O)N(CC)C(=O)[C@@H]12,0.448
2,C#CCCCON=C1C[C@@H](O)[C@@H](O)[C@@H]2[C@@H]3C(=O)N(c4cccc(Oc5ccccc5)c4)C(=O)[C@@H]3CC[C@@H]12,-0.666
3,CC(CCN1CCc2nc(-c3ccccc3)c(-c3ccccc3)cc2C1)=NOC(C)CN1CCCCc2nc(C)c(C)cc21 (stereo not drawn),-0.0309
4,CCOC(=O)[C@H](CC(C)C)NC(=O)CCC1CC(OC(=O)NCc2cccc3ccccc23)CC2(CCCC(COC(=O)NCCc3ccccc3OC)O2)O1 (stereo partly drawn),0.301
5,COc1cccc([C@@H]2Oc3ccc(Br)cc3C(=O)[C@H]2O)c1,0.291
6,CS(=O)(=O)CCOC(=O)C1=CC(CCCO)=CC(c2cccs2)N(Cc2cccc(OC(F)(F)F)c2)C=C1C(=O)OCCS(C)(=O)=O (stereo not drawn),1.76
7,NC(=O)NCC#Cc1ccc2c(c1)[C@]1(C(=O)N2)[C@H](c2ccc(O)cc2)N2[C@H](c3ccccc3)[C@H](c3ccccc3)OC(=O)[C@H]2[C@@H]1C(=O)N1CCCCCCC1,-0.206
8,O=C(CS)NCCCCCNC(=O)[C@H]1C[C@H]2C(=O)N3CCC[C@H]3C(=O)N2[C@H]1c1cccc(OCCO)c1,1.52
9,CO[C@H]1COC(=O)[C@H](C)NC(=O)[C@@H](C)COC(=O)CC=C[C@@H]1C,1.06
10,C=CCOC(=O)[C@H]1[C@@H]2C(=O)O[C@@H](c3ccccc3)[C@@H](c3ccccc3)N2[C@@H](c2ccc(OCCOC(=O)[C@H]3C[C@H]4C(=O)N5CCC[C@H]5C(=O)N4[C@H]3c3cccc(OCCO)c3)cc2)[C@]12C(=O)Nc1ccc(I)cc12,1.9
11,CCN1C(=O)[C@H]2[C@H]3[C@H](O)[C@H](O)CC(=NOCC=C(C)CCC=C(C)C)[C@H]3CC[C@H]2C1=O,0.689
12,CC(C)[C@@H](OCc1ccccc1)[C@H](C)C=NOC[C@@H](C)[C@H](OCc1ccccc1)C(C)C,0.0717
13,CC=CC1=C(CO)[C@H](O)[C@H]2O[C@H]2[C@H]1O,0.253
14,COc1ccc(COC(=O)NN=C2C[C@@H](O)[C@@H](O)[C@@H]3[C@@H]4C(=O)N(Cc5ccc6c(c5)OCO6)C(=O)[C@@H]4CC[C@@H]23)cc1,0.43
15,CN1C(=O)C2C=CC(C(O)c3ccc(I)cc3)N(NC(=O)OC(C)(C)C)C2C1=O (stereo not drawn),-0.0004
16,COc1ccc(COC(=O)NN=C2C[C@@H](O)[C@@H](O)[C@@H]3[C@@H]4C(=O)N(c5ccc(F)cc5F)C(=O)[C@@H]4CC[C@@H]23)cc1,0.515
17,CCOC(=O)[C@H](CC(C)C)NC(=O)CCC1CC(OC(=O)NCCc2ccc(F)cc2)CC2(CCCC(COC(=O)NCc3ccccc3)O2)O1 (stereo partly drawn),0.561
